Most compounds without a hit are left out; they make up all but 7.6% or so of the library.
MCF10A rereplic: A quantitative high throughput screen for small molecules that induce DNA re-replication in MCF 10a normal breast cells; 350,000 compounds, 2.9% hits; Potency, µM (series often up to 46.1 µM), most hits filed as activators; MCF 10A DNA re-replication, Hoechst nuclear intensity, 48 h; also: nearly all actives have a fitted effect of over 50% in size
SW480 rereplic: A quantitative high throughput screen for small molecules that induce DNA re-replication in SW480 colon adenocarcinoma cells. SW480 DNA re-replication, Hoechst DNA content imaging, 48 h. Potency, µM (doses to about 46.1 µM), hits mostly activators. 340,000 compounds, 1.8% hits. AID 624297, 2012; also: nearly all actives have a fitted effect of over 55% in size
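Per well, 250 cells were exposed to pinned compound for 48 hr. Nuclear DNA was visualised with Hoechst (40 min, 37 C) and total object intensity recorded by fluorescence scanning.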
KB-V1 cytotox: qHTS assay for MDR1-selective chemotherapeutics: Primary screen using the drug-selected MDR subline cells KB-V1. Potency, µM (top dose mostly 46.1 µM), actives largely listed as cytotoxic. 400,000 compounds, 3.4% hits. KB-V1 MDR cells viability, CellTiter-Glo, 72 h; also: nearly all actives have a fitted effect of over 60% in size
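Compound-treated KB-V1 multidrug-resistant cells, 72 h, 37 degrees C; viability by CellTiter-Glo. Fitted qHTS curves give the values.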
KCNH2 3.1 block: qHTS for Inhibitors of KCHN2 3.1: Mutant qHTS; Potassium voltage-gated channel subfamily H member 2, brain isoform KCNH2 3.1 (human); U2OS KCNH2 3.1, thallium flux FluxOr; hits give low values; activity change, % (tested at about 1.8 µM); 340,000 compounds, 0.95% hits;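 active = maximum activity change below -70%; inconclusive = maximum activity change from -70% to -50%; inactive = maximum activity change above -50%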;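 also: thallium influx rate constant from kinetic fluorescence after stimulation buffer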
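Thallium flux read-out: FluxOr dye with Red40 quencher in HBSS/HEPES, 45 min at RT. Rate constants from kinetic reads were normalized to positive and negative DMSO controls. Cells: U2OS virally expressing the 3.1 isoform.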
hERG WT inh: qHTS for Inhibitors of KCHN2 3.1: Wildtype qHTS; Voltage-gated inwardly rectifying potassium channel KCNH2 (Homo sapiens), Q12809; 340,000 compounds, 0.37% hits; activity change, % at 1.84 µM; U2OS, BacMam KCNH2, thallium flux FluxOr; hits give low values;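 active = maximum activity change below -70%; inconclusive = maximum activity change between -70% and -50%; inactive = maximum activity change above -50%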
Target sequence (Q12809 whole entry, looked up): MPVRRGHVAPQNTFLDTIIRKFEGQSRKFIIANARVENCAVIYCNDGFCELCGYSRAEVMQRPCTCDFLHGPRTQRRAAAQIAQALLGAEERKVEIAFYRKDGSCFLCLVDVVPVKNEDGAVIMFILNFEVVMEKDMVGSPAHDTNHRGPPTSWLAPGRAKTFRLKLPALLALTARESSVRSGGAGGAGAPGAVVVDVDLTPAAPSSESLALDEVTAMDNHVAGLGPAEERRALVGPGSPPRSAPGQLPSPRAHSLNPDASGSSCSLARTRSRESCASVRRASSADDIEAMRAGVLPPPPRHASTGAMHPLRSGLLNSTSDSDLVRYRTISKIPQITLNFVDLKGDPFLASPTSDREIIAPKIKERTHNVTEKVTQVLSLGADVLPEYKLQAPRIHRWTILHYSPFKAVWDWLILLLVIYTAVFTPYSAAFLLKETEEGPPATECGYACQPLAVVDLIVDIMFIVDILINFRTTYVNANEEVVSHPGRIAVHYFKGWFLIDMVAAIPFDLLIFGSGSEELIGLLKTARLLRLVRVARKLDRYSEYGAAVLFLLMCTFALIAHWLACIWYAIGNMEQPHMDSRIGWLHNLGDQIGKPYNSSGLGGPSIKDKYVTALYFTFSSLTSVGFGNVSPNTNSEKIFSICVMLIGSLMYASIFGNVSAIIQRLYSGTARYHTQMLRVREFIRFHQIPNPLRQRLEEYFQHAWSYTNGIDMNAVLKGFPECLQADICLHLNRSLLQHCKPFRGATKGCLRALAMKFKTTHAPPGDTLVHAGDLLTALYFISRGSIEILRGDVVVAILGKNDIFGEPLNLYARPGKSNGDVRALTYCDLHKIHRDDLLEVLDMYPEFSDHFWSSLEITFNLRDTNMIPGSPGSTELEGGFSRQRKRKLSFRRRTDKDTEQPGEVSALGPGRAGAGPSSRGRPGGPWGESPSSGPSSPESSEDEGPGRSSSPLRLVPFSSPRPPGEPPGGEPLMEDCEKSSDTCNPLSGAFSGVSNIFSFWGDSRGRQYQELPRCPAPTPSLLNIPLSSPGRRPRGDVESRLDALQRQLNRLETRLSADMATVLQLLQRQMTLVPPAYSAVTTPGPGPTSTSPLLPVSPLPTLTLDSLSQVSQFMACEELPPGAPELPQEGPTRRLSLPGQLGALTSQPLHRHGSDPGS
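U2OS cells transduced with wild-type KCNH2 virus are loaded with FluxOr dye for 45 min, and thallium flux is measured in kinetic reads before and after stimulation buffer. Rate constants are normalized to DMSO controls.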
KB-3-1 cytotox: qHTS assay for MDR1-selective chemotherapeutics: Primary screen using the parental adenocarcinoma cell KB-3-1 | KB-3-1 viability, CellTiter-Glo ATP luminescence, 72 h | AID 1347075, 2019 | 400,000 compounds, 1.4% hits | Potency, µM (doses to about 46.1 µM), hits mostly cytotoxic; also: nearly all actives have a fitted effect of over 60% in size
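Parental KB-3-1 adenocarcinoma cells in phenol-red-free DMEM with 10% FBS were pin-treated with compounds at several concentrations, incubated 72 h at 37 °C, and viability read by CellTiter-Glo luminescence; concentration-effect curves were fitted after normalization.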
Of the large screens only hits and unclear results are named; the others gave an inactive call; ! = not confirmed by another sample. Unless noted, calls follow the shape of the dose curve; as a rule, active = well fitted curve in the direction sought with a large enough effect; inconclusive = small, poorly fitted or top-dose-only effect, or another doubt; inactive = no such curve, though single readings can be large; an effect the other way counts as inactive or inconclusive.

CNC(=O)Nc1cc(C)nn1C	SW480 rereplic 23µM (no result: hERG WT inh)
Cc1nc(C)c(-c2ccc(SCc3ccccc3C)nn2)s1	none
CCC(CO)Oc1cc(NCc2ccc(C(C)(C)C)cc2)c2ncn(C(C)C)c2c1 (stereo not given)	KB-V1 cytotox inconclusive, KB-3-1 cytotox inconclusive
COc1ccc(OC)c(-c2nc3c(C)n[nH]c(=O)c3[nH]2)c1	KB-V1 cytotox 18.4µM
Cc1ccc(CCNS(=O)(=O)c2ccc3c(c2)CCN3C(=O)CCC(=O)O)cc1	none (no result: MCF10A rereplic, SW480 rereplic, KCNH2 3.1 block, hERG WT inh)
COc1ccc(-c2nnc(SCC(=O)N(Cc3ccccc3)C(C)(C)C)o2)cc1OC	MCF10A rereplic inconclusive, KB-V1 cytotox 9.2µM, KB-3-1 cytotox inconclusive
O=C(COC(=O)CCN=C1NS(=O)(=O)c2ccccc21)NNC(=O)c1ccccc1	none
COc1cc(-c2cc(NC(C)=O)c3ncc(-c4ccccc4)n3c2)cc(OC)c1OC	KB-V1 cytotox inconclusive (no result: MCF10A rereplic, SW480 rereplic, KCNH2 3.1 block, hERG WT inh)
COc1ccccc1-n1cnnc1SCC(=O)NC1CCCCC1	none
CCOc1cc(N2CCOCC2)c(OCC)cc1NC(=O)c1cccc(S(=O)(=O)N2CCOCC2)c1	KB-V1 cytotox 15µM
Cc1cc(N2CCC(C(=O)Nc3ccc(Cl)cc3)CC2)n2nc(C)c(-c3ccc(Cl)cc3)c2n1	KB-V1 cytotox inconclusive (no result: MCF10A rereplic, SW480 rereplic, KCNH2 3.1 block, hERG WT inh)
CSc1nc(NCC(C)C)c2c3c(sc2n1)CN(C)CC3	KB-V1 cytotox 18.4µM
CC(=O)OCC(=O)[C@H]1CC[C@H]2[C@@H]3CCC4=CC(=O)CC[C@]4(C)[C@H]3CC[C@]12C	KB-V1 cytotox 14.6µM, KB-3-1 cytotox inconclusive
O=S(=O)(Cc1ccccc1Cl)c1ncn[nH]1	KCNH2 3.1 block -156.4, hERG WT inh -129.8, KB-3-1 cytotox inconclusive
NC(=Nc1nc(-c2ccccn2)cc2ccccc12)c1ccccn1	MCF10A rereplic inconclusive, SW480 rereplic inconclusive, KB-V1 cytotox 0.73µM, KB-3-1 cytotox inconclusive
Cc1ccc2c(n1)sc1c(-c3ccc(Br)cc3)c(C#N)c(N)nc12	MCF10A rereplic inconclusive, SW480 rereplic 2.3µM
CN(C)C1=NC[C@H](Cc2ccccc2)N1CCCC1CCCC1	SW480 rereplic inconclusive, KCNH2 3.1 block -101.8
CCCN1CCC(NC(=O)C2CCN(C(C)=O)CC2)CC1	none
CC1(C)CC(=O)c2sc(NS(=O)(=O)c3ccc(Br)cc3)nc2C1	MCF10A rereplic 0.58µM
Cc1c(C(=O)OC2CCC(C)CC2)[nH]c2c1C(=O)CC(c1ccc(N(C)C)cc1)C2 (stereo not given)	none (no result: MCF10A rereplic, SW480 rereplic, KCNH2 3.1 block, hERG WT inh)
Clc1cccc(/C=N/N2CCN(Cc3ccccc3)CC2)c1	none
COC(=O)c1c(NC(=O)CN(c2ccccc2)S(C)(=O)=O)sc2c1CCCC2	KB-V1 cytotox 10.3µM
CCCn1c(C2CCCN2c2nc(-c3ccc(C)cc3)cs2)nc2ccccc21 (stereo not given)	MCF10A rereplic inconclusive, SW480 rereplic inconclusive, KB-V1 cytotox inconclusive, KB-3-1 cytotox 18µM
CCOc1cc(S(=O)(=O)NCc2ccc(OC)cc2)c(OCC)cc1-n1cnnn1	MCF10A rereplic inconclusive, SW480 rereplic inconclusive, KB-V1 cytotox 5.17µM
Cc1ccc(/C=N/Nc2nc(C(C)(C)C)cs2)o1	MCF10A rereplic 9.2µM (no result: hERG WT inh)
COc1ccc(-c2c3c(nc4sc5c(=O)[nH]c(C)nc5c24)CCC3)cc1	MCF10A rereplic inconclusive
COc1cc2c(cc1NC(=O)CSc1ccc(C)cc1)oc1ccccc12	MCF10A rereplic inconclusive
Cc1cccc(-c2nn(-c3ccccc3)cc2CNCCO)c1	none (no result: MCF10A rereplic, SW480 rereplic, KCNH2 3.1 block, hERG WT inh)
CC(=O)c1ccc(N2CCN(C(=O)c3cc(-c4ccncc4)nc4ccc(Cl)cc34)CC2)cc1	KB-V1 cytotox 9.2µM
Cc1ccc(N2C(=O)c3n[nH]c(C)c3C2c2ccccc2Cl)cc1 (stereo not given)	KB-V1 cytotox inconclusive (no result: MCF10A rereplic, SW480 rereplic, KCNH2 3.1 block, hERG WT inh)
CCC(=O)c1ccc(OCC(=O)N2CCN(c3ncccn3)CC2)cc1	none
COc1ccc(/C=C/C(=O)Nc2cc(C(F)(F)F)ccc2Cl)cc1OC	KB-V1 cytotox 20.6µM
Cc1ccc(C)c(N2CCN(C(=O)CCS(=O)(=O)c3ccc4c(c3)oc(=O)n4C)CC2)c1	KB-V1 cytotox 6.51µM!, KB-3-1 cytotox inconclusive
COc1ccc(C2C(=O)N(CCc3ccccc3)CC(=O)N2C2CCCC2)cc1 (stereo not given)	KB-V1 cytotox 3.66µM
CC(=O)C1=C(O)CCC1=NCCc1ccccc1	MCF10A rereplic 20.6µM, SW480 rereplic inconclusive
COc1ccc(Nc2nc(N)nc(CSc3nc4cc(OC)ccc4s3)n2)cc1	none (no result: MCF10A rereplic, SW480 rereplic, KCNH2 3.1 block, hERG WT inh)
N#Cc1ccc(/C=N/NC(=O)c2cc(-c3cccs3)nc3ccccc23)cc1	MCF10A rereplic 21µM, SW480 rereplic inconclusive, KB-3-1 cytotox inconclusive
CCC(=O)Nc1cccc(NC(=O)c2ccc(C)c([N+](=O)[O-])c2)c1	KB-V1 cytotox 14.6µM
Cc1ccc(C)c(N2CCN(CCCNC(=O)Cn3cccc3C(=O)c3ccccc3C)CC2)c1	MCF10A rereplic inconclusive, KB-V1 cytotox inconclusive, KCNH2 3.1 block -84, hERG WT inh -75
CC(C)(C)c1cc(C(=O)NNc2cc(C(F)(F)F)ccc2Cl)n(Cc2ccccc2)n1	MCF10A rereplic 21µM, KB-V1 cytotox inconclusive, KB-3-1 cytotox inconclusive
O=C(OCn1ncc(Cl)c(Cl)c1=O)c1cccc(C(F)(F)F)c1	MCF10A rereplic 5.8µM, SW480 rereplic 5.8µM, KB-V1 cytotox inconclusive, KB-3-1 cytotox 4.6µM
CC(NC(=O)c1ccc(F)cc1)C1CC2CCC1C2 (stereo not given)	none
O=C(Nc1ccc(F)c(F)c1)C1CCN(S(=O)(=O)c2cccs2)CC1	KB-V1 cytotox 16µM
CCC(CC)NC(=O)CN1CCN(S(=O)(=O)c2ccc(Br)s2)CC1	KB-V1 cytotox inconclusive
CN(Cc1ccccc1)C(=O)c1cccc(NC(=O)C2CCCN(C(=O)OC(C)(C)C)C2)c1 (stereo not given)	none
